For 17 molecules, AC50 and outcome results are on record in PubChem BioAssay (EPA / NIEHS).

Active and inactive are the calls of the source. How the source made its calls: active means hit-call score of the fitted dose curve at least 0.9, where 1 is the maximum; inactive means score below 0.9.

Conditions in all cases: primary human HUVEC with PBMC; actives raise or lower the signal
Read-out in test [1]: Macrophage colony-stimulating factor (MCSF), CSF1 (gene 1435)
As to the kind of experiment: BSK_LPS_MCSF: BioMAP Diversity Plus: LPS Assay for Macrophage colony-stimulating factor (MCSF) Biomarker Activity (AID 2283083). In outline: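 HUVEC + PBMC co-culture (human primary), 24 h post-dose; M-CSF by ELISA; gain/loss of signal fitted bidirectionally vs DMSO baseline.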

Read-out in test [2]: Tissue Factor, F3 (gene 2152)
As to the kind of experiment: BSK_LPS_TissueFactor: BioMAP Diversity Plus: LPS Assay for Tissue Factor Biomarker Activity (AID 2283084). In a few lines:
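HUVEC/PBMC co-culture, LPS-activated; CD142 ELISA read 24 h post-dose; bidirectional curve fit vs DMSO negative control.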

Read-out in test [3]: Tumor necrosis factor (Homo sapiens) (UniProt P01375)
Briefly: BSK_LPS_TNFa: BioMAP Diversity Plus: LPS Assay for Tumour Necrosis Factor alpha (TNFa) Biomarker Activity (AID 2283085).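 On AC50: TNFa protein level quantified by ELISA in the co-culture.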 In a few lines: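 TNFa was quantified by ELISA in LPS-activated co-cultures of human endothelial cells and PBMC, 24 h post-dosing. Both increases and decreases versus DMSO were fitted.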

Read-out in test [4]: Vascular cell adhesion molecule 1 (VCAM1), VCAM1 (gene 7412)
As to the kind of experiment: BSK_LPS_VCAM1: BioMAP Diversity Plus: LPS Assay for Vascular cell adhesion molecule 1 (VCAM1) Biomarker Activity (AID 2283086). In a few lines: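 VCAM-1 quantified by ELISA in an LPS-activated co-culture of human endothelial cells and peripheral blood mononuclear cells, read 24 h post-treatment. Fitted in both directions versus DMSO; parallel SRB staining flags overt cytotoxicity.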

Read-out in another test: CD38, CD38 (gene 952)
As to the kind of experiment: BSK_SAg_CD38: BioMAP Diversity Plus: SAg Assay for CD38 Biomarker Activity (AID 2283087). In a few lines: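 CD38 quantified by ELISA (fluorescence) in a superantigen-activated endothelial cell–PBMC co-culture at 24 h post-dose. Activity fitted in both directions relative to DMSO; parallel SRB and Alamar Blue cytotoxicity read-outs.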

Read-out in a further test: CD40, CD40 (gene 958)
Briefly: BSK_SAg_CD40: BioMAP Diversity Plus: SAg Assay for CD40 Biomarker Activity (AID 2283088). In outline:
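HUVEC/PBMC co-culture, 24 h post-dose; CD40 by ELISA, fluorescence intensity; bidirectional fit vs DMSO negative control.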

Read-out in another test: CD69, CD69 (gene 969)
As to the kind of experiment: BSK_SAg_CD69: BioMAP Diversity Plus: SAg Assay for CD69 Biomarker Activity (AID 2283089).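 On AC50: cell surface CD69 protein quantified by ELISA with fluorescence detection.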 In a few lines: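 HUVEC co-cultured with PBMC were dosed with chemical, and CD69 was measured by ELISA with fluorescence read-out 24 h later. Bidirectional curve fitting used DMSO as negative control and activity baseline.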

Read-out in test [5]: Monocyte Chemoattractant Protein-1 (MCP1), CCL2 (gene 6347)
Briefly: BSK_SAg_MCP1: BioMAP Diversity Plus: SAg Assay for Monocyte Chemoattractant Protein-1 (MCP1) Biomarker Activity (AID 2283090). In outline: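 Values derive from bidirectional fitting of ELISA-measured MCP1 against DMSO controls. Readings were taken 24 h after dosing human vascular endothelial cells co-cultured with peripheral blood mononuclear cells under superantigen stimulation.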

Read-out in test [6]: E-selectin (Homo sapiens) (UniProt P16581)
Briefly: BSK_SAg_Eselectin: BioMAP Diversity Plus: SAg Assay for Eselectin Biomarker Activity (AID 2283091). In a few lines: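 E-selectin ELISA readout at 24 h post-dosing in human umbilical vein endothelial cell/PBMC co-culture; gain or loss of signal fitted relative to DMSO baseline.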

Read-out in test [7]: Monokine induced gamma interferon (MIG), CXCL9 (gene 4283)
Briefly: BSK_SAg_MIG: BioMAP Diversity Plus: SAg Assay for Monokine induced gamma interferon (MIG) Biomarker Activity (AID 2283092). In a few lines:
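HUVEC plus human PBMC co-culture, chemicals dosed and MIG (CXCL9) quantified by ELISA at 24 h. Bidirectional curve fitting against DMSO as negative control and baseline, so both gain and loss of signal count as activity.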

E-selectin (Homo sapiens), sequence (P16581 whole entry, looked up): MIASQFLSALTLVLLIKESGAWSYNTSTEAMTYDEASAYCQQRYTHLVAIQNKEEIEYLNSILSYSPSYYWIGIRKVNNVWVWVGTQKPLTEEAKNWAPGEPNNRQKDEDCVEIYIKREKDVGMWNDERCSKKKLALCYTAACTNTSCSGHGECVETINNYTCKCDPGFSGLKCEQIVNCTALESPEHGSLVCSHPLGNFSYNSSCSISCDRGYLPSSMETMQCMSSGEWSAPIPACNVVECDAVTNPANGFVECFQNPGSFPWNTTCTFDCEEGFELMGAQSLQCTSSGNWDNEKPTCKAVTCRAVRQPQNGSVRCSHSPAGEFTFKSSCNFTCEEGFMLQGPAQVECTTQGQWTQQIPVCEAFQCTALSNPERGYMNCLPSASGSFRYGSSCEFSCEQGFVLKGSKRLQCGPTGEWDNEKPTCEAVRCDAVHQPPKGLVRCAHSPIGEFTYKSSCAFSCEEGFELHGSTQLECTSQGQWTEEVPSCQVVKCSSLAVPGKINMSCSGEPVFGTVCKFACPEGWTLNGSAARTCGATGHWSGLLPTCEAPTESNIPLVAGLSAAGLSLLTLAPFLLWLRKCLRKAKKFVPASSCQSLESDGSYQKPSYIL
Tumor necrosis factor (Homo sapiens), sequence (P01375 whole entry, looked up): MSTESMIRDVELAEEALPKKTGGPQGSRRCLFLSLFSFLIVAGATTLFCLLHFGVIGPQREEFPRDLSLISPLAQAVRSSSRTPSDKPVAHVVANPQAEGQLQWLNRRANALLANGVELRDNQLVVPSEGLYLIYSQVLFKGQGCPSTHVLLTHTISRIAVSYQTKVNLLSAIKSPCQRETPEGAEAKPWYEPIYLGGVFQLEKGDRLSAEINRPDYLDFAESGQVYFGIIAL

`CCOP(=O)(OCC)OC(=CCl)c1ccc(Cl)cc1Cl`: the half-maximal activity concentration (AC50) (in general, the concentration at which the activity in the assay is half-maximal) in test [1] is 22.5 µM (active); in test [2], 11.9 µM (active); in the test with CD40, CD40 (gene 958), 20 µM (active); in the test with CD69, CD69 (gene 969) it was 20 µM (active); in test [6], 28.6 µM (active). For the same molecule, the outcome in test [3] is “inactive”; in test [4] it was “inactive”; with CD38, CD38 (gene 952) it was “inactive”; in test [5], “inactive”; in test [7], “inactive”.

Regarding `Cc1cccc(OP(=O)(Oc2cccc(C)c2)Oc2cccc(C)c2)c1`, the outcome was “inactive” in test [1]; “inactive” in [2]; “inactive” with CD38, CD38 (gene 952); “inactive” with CD40, CD40 (gene 958); “inactive” in the test with CD69, CD69 (gene 969); “inactive” in [5]. The result in test [6] and in [7] was inactive. In addition, in [3], the AC50 was 32.3 µM (active).

`c1ccc(-c2cccc(-c3ccccc3)c2)cc1`: the AC50 in [1] was 30.2 µM (active); in test [2], 32.7 µM (active); in the test with CD38, CD38 (gene 952) it was 30.5 µM (active); with CD40, CD40 (gene 958) it was 29.4 µM (active); in the test with CD69, CD69 (gene 969) it was 30.9 µM (active); in test [5] it was 32.5 µM (active). Also, the half-maximal activity concentration (AC50) in test [6] is 33.1 µM (active). Further, the result in test [3] and in test [7] was inactive.

`CC(C)(COCC1CO1)COCC1CO1` (centres undefined): the outcome was “inactive” in test [1]; “inactive” in [2]; “inactive” in test [3]; “inactive” with CD38, CD38 (gene 952); “inactive” with CD40, CD40 (gene 958); “inactive” in test [5]. For the same molecule, the outcome in test [7] was inactive. The AC50 in the test with CD69, CD69 (gene 969) is 20 µM (active); in [6] it was 20 µM (active).

For `OCCN(CCO)CCO`, the outcome in test [1] is “inactive”; in test [2] it was “inactive”; in [3], “inactive”; with CD38, CD38 (gene 952), “inactive”; with CD40, CD40 (gene 958) it was “inactive”; in the test with CD69, CD69 (gene 969), “inactive”. Also, the result in test [5], in [6] and in test [7] was inactive.

On to `Nc1c(Oc2ccccc2)cc(O)c2c1C(=O)c1ccccc1C2=O`, for which the outcome in [1] is “inactive”; in [3], “inactive”; with CD69, CD69 (gene 969), “inactive”; in [7] it was “inactive”. Besides, the half-maximal activity concentration (AC50) in test [2] is 2.54 µM (active); in the test with CD38, CD38 (gene 952) it was 10 µM (active); in the test with CD40, CD40 (gene 958), 7.45 µM (active); in [5], 0.803 µM (active); in [6], 0.795 µM (active).

With `O=C(Cc1ccccc1)OCCc1ccccc1`, the outcome in test [1] is “inactive”; in test [2], “inactive”; in test [3] it was “inactive”; in the test with CD38, CD38 (gene 952), “inactive”; with CD40, CD40 (gene 958), “inactive”; in the test with CD69, CD69 (gene 969), “inactive”. Also, the outcome in test [5], in test [6] and in test [7] was inactive.

Regarding `O=C(O)C1(c2ccc3c(c2)OC[C@H](Cc2ccc(-c4ccccc4)cc2)[C@H]3O)CCCC1`, the outcome in test [1] was “inactive”; in test [2], “inactive”; in [3], “inactive”; in the test with CD69, CD69 (gene 969), “inactive”; in [7], “inactive”. The AC50 with CD38, CD38 (gene 952) was 23.3 µM (active); in the test with CD40, CD40 (gene 958), 20 µM (active); in [5], 20 µM (active); in test [6], 14.1 µM (active).

Turning to `Oc1cc(Cl)c(Cl)cc1Cl`, the concentration at half-maximal activity (AC50) in [1] is 20 µM (active); with CD38, CD38 (gene 952), 26.8 µM (active); with CD40, CD40 (gene 958), 24.8 µM (active); in the test with CD69, CD69 (gene 969), 20 µM (active); in test [5] it was 32.2 µM (active); in test [6], 26.5 µM (active). Also, the outcome in [2], in test [3] and in [7] was inactive.

Turning to `Clc1cccc(Cl)c1Cl`, the outcome is “inactive” in test [1]; “inactive” in [2]; “inactive” in test [3]; “inactive” with CD38, CD38 (gene 952); “inactive” with CD40, CD40 (gene 958); “inactive” with CD69, CD69 (gene 969). In addition, the result in test [5], in test [6] and in [7] was inactive.

In the case of `Oc1c(Cl)cc(Cl)cc1Cl`, the outcome was “inactive” in [1]; “inactive” in [2]; “inactive” in test [3]; “inactive” in the test with CD38, CD38 (gene 952); “inactive” with CD69, CD69 (gene 969); “inactive” in test [5]. Besides, the outcome in test [6] and in test [7] was inactive. Moreover, in the test with CD40, CD40 (gene 958), the AC50 was 13.3 µM (active).

Consider `CN(C)C(=S)S`, for which the outcome in [1] was “inactive”; in test [2], “inactive”; in test [3] it was “inactive”; with CD38, CD38 (gene 952) it was “inactive”; with CD40, CD40 (gene 958), “inactive”; in the test with CD69, CD69 (gene 969), “inactive”. The result in test [5], in test [6] and in test [7] was inactive.

Take `CCCCCCCCCCCCN(C)C`: the outcome in test [1] was “inactive”; in [2], “inactive”; in test [3] it was “inactive”; with CD38, CD38 (gene 952), “inactive”; with CD40, CD40 (gene 958) it was “inactive”; with CD69, CD69 (gene 969), “inactive”. Further, the outcome in [5], in test [6] and in test [7] was inactive.

Take `Cc1cc(C(C)(C)c2ccc(O)c(C)c2)ccc1O`: the concentration at half-maximal activity (AC50) is 15.1 µM (active) in [1]; 14.7 µM (active) with CD38, CD38 (gene 952); 15.4 µM (active) with CD40, CD40 (gene 958); 15.4 µM (active) with CD69, CD69 (gene 969); 15.9 µM (active) in [5]; 14.8 µM (active) in test [6]. The result in test [2], in test [3] and in test [7] was inactive.

Consider `c1ccc2sc(SNC3CCCCC3)nc2c1`, for which the outcome in [1] was “inactive”; with CD38, CD38 (gene 952), “inactive”; with CD40, CD40 (gene 958), “inactive”; in the test with CD69, CD69 (gene 969) it was “inactive”; in [5], “inactive”; in [6], “inactive”. Also, the outcome in test [7] was inactive. Moreover, the AC50 is 0.676 µM (active) in test [2] and 30.5 µM (active) in test [3].

With `CC(C)O.CC(C)O.OCCN(CCO)CCO.OCCN(CCO)CCO.[Ti]`, the outcome in test [1] was “inactive”; in [3], “inactive”; with CD38, CD38 (gene 952) it was “inactive”; with CD40, CD40 (gene 958), “inactive”; in the test with CD69, CD69 (gene 969), “inactive”; in test [5], “inactive”. In addition, the outcome in test [6] and in test [7] was inactive. For the same molecule, in test [2], the AC50 is 1.38 µM (active).

With `COCC(=O)N(c1c(C)cccc1C)[C@H](C)C(=O)OC`, the outcome is “inactive” in [1]; “inactive” in test [2]; “inactive” in [3]; “inactive” with CD38, CD38 (gene 952); “inactive” with CD40, CD40 (gene 958); “inactive” with CD69, CD69 (gene 969). In addition, the outcome in test [5], in [6] and in test [7] was inactive.
